# AI-2 QS modul – Vibrio harveyi AI-2 quorum sensing modulators, primary screen, JMH597 strain, luminescence/OD600 ratio. actives 0.4% (n = 300,000). Vibrio harveyi JMH597 AI-2 luminescence/OD600 ratio, 9 h; active compounds read low; strain lacks LuxN and CqsS sensors; 0 = neutral-control median. AID 2094, 2009. activity change, % at 7.5 µM; in the data active means activity change below about -75%, passing the limit was not always enough;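 further: luminescence divided by OD600 gain over 9 h not by final OD600 alone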
# Platelet DG rel – inhibitors of platelet dense granule secretion, primary screen, cell-based, MLPCN, human platelets; human platelet-rich plasma, SFLLRN dense granule ATP release, luminescence; inhibition, %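 (compounds screened at 7.5 µM in platelet-rich plasma)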; actives 0.22% (n = 300,000); AID 1663, 2009;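 active means mean replicate score, as percent of positive control, at or above 50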
# VLA-4 inh – inhibition in human VLA-4 binding assay, primary screen, VLA-4 allosteric modulator project, MLPCN library, flow cytometry, VLA-4 expressing cells | Integrin alpha-4 (Homo sapiens), P13612 | ligand binding flow cytometry | inhibition, % (about 7 µM as worked out from the volumes in the protocol) | actives 0.2% (n = 330,000); in the data active means inhibition above about 50%
# CHT PAM – CHT positive allosteric modulators, primary screen, cell-based, membrane potential dye, choline EC20; actives 0.49% (n = 310,000); High affinity choline transporter 1 (Homo sapiens), Q9GZV3; B-score at 10 µM; CHT-expressing cells; active compounds read high; LV-AA mutant CHT in HEK293 cells;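 active means initial fluorescence not abnormally high and integrated response B-score, plate-corrected, over 3 SD above library mean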
# Target sequence (Q9GZV3 whole entry, looked up): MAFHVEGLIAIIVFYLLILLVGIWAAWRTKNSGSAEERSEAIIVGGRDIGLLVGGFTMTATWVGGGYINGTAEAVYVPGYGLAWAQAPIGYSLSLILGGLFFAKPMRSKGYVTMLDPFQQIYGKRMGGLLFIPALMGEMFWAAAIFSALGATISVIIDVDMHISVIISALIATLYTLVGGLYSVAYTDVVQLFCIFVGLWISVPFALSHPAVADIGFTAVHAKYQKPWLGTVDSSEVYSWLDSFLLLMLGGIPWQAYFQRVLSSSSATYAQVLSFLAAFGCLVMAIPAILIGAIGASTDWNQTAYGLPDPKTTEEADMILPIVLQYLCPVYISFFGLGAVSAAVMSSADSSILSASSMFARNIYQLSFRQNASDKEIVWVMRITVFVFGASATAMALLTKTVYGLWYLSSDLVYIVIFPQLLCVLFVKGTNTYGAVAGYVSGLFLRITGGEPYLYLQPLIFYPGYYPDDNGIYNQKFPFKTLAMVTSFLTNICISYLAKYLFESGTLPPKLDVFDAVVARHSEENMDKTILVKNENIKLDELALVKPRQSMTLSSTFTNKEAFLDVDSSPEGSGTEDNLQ
# HIF activator – HIF pathway transcriptional activators, primary screen, cell-based, U2OS HRE-luciferase, luminescence | U2OS HRE-luciferase reporter; normalized: DMSO 0%, desferrioxamine 100% | activation, % at 7.5 µM (by protocol) | actives 0.32% (n = 300,000) | AID 1910, 2009;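 active means mean activation of at least 10% of the iron chelator positive control signal, with at least half of replicates also reaching 10%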
# CHT block – inhibitors of human choline transporter CHT; High affinity choline transporter 1 (Homo sapiens), Q9GZV3; actives 0.86% (n = 310,000); AID 488975, 2010; B-score at 10 µM; CHT-expressing cells, membrane potential dye, choline response; active compounds read low;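 active means B-score over 3 SD under the library average, and starting fluorescence ratio not unusually high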;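 further: choline stimulus applied at its EC90 after an EC20 pre-addition; B-score computed on integrated fluorescence ratio after choline addition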
# CHT activ conf – CHT activators, confirmation, cell-based, membrane potential dye, duplicate. shares compounds with CHT PAM. activation, % at 10 µM. actives 91% (n = 2,500). CHT-expressing cells, membrane potential dye fluorescence (FDSS); % of choline EC20–EC90 response window; HEK293 expressing CHT LV-AA mutant; choline added at its EC20;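 active means primary screen active, with duplicate mean activation above negative control mean plus 3 SD, cut at about 11% in these data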
# HEK293 MP dye – membrane potential response in parental HEK293 cells, counter-screen for CHT activator project, cell-based, membrane potential dye; shares compounds with CHT PAM; membrane potential dye fluorescence (FDSS); measured after EC20 choline addition; ratio readout change at 10 µM, hits read low; actives 62% (n = 2,500); AID 623908, 2012;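 active means duplicate-averaged ratio beyond 3 SD from buffer wells, up or down, though filed actives are nearly all decreases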
# * marks the source's active call; other numbers are inactive results; i = inactive; / = no result shown. Rows were chosen to be rich in hits. Some 2.2% of all compounds tested hit in one or more screens of this group.
SMILES,AI-2 QS modul,Platelet DG rel,VLA-4 inh,CHT PAM,HIF activator,CHT block,CHT activ conf,HEK293 MP dye
CC(C)(C)c1ccc(NC(=O)N2CCCN(c3c(Cl)cncc3Cl)CC2)cc1,12.5,0.5,9.2,i,0.2,i,11.7*,i
NC1=NC[C@H](Cc2ccccc2)N1CC1CCCCC1,11.4,0.6,2.0,i,-0.7,i,32.0*,i
COc1cc(OC)c2ccc(=O)oc2c1C(CC(=O)N1CCN(c2ccccc2)CC1)c1ccc2c(c1)OCO2 (stereo not drawn),15.0,-1.3,-2.3,i,-0.1,i,32.8*,i
OCCCNc1ncnc2sc3c(c12)CCN(Cc1ccccc1)C3,-10.3,10.9,-0.2,6.24*,-0.1,i,48.7*,-52.6*
Cc1cc(C)c2cc3c(ccn3C3OC[C@H](O)[C@H](O)[C@H]3O)cc2n1 (stereo partly drawn),19.8,0.3,-4.5,i,-0.4,i,62.0*,-45.9*
O=C(CCS(=O)(=O)c1ccccc1)Nc1ccc(S(=O)(=O)Nc2nccs2)cc1,/,/,-1.1,/,/,/,/,/
Cc1c(O)ccc2c(CN3CCN(CCO)CC3)cc(=O)oc12,13.2,11.5,5.1,17.4*,/,i,65.6*,-70.3*
COC(=O)N/N=C\c1c(C)[nH]n(-c2ccccc2)c1=O,34.7,1.1,-0.7,i,-0.4,i,/,/
CCOC(=O)c1c(C)[n+](-c2ccc(C)cc2)c(CC)c2cc(OC)c(OC)cc12,17.2,-7.7,-7.2,i,0.0,i,49.4*,-35.3*
CN(Cc1ccc(-n2cccn2)cc1)Cc1nc(-c2cnccn2)no1,-16.5,-15.9,-0.7,i,0.5,i,/,/
Cc1ccc(S(=O)(=O)N2CCOCC2)cc1NC(=O)c1cc([N+](=O)[O-])ccc1N1CCOCC1,10.5,7.3,1.5,i,0.0,i,/,/
CCCCCC[N+](C)(C)CC/C=C1/c2ccccc2Sc2ccc(Cl)cc21,-5.1,6.2,6.8,i,-1.1,i,44.0*,-27.1*
COC(C)c1oc2c(C)c3oc(=O)cc(C)c3cc2c1C (stereo not drawn),24.8,-2.6,-4.8,i,1.6,i,/,/
O=C(NC1CCCCCC1)C1CCCN(c2ncccn2)C1 (stereo not drawn),6.1,-4.9,4.0,i,0.7,i,/,/
Cn1c(/C=N/n2cnnc2)nc2ccccc21,19.9,4.0,-3.6,6.55*,-0.2,i,59.8*,-48.3*
Fc1ccc(C(c2nnnn2C2CCCC2)N(Cc2ccco2)CC2CCCO2)cc1 (stereo not drawn),14.7,-6.4,3.4,8.63*,-0.3,i,45.5*,i
COc1ccc(-c2csc3nc(C)n(-n4cccc4)c(=O)c23)cc1OC,3.0,22.7,16.0,i,0.4,i,/,/
CCN(CC)CCNc1nc(SC)nc2sc3c(c12)CCN(C)C3,8.8,4.3,-30.9,i,-0.2,i,/,/
COc1ccccc1NC1=C(NC(C)=O)C(=O)c2ccccc2C1=O,33.2,8.4,/,/,-0.7,/,/,/
COc1ccc(C)cc1NC(=O)C1CCCN1S(=O)(=O)c1ccccc1F (stereo not drawn),/,/,17.9,/,/,/,/,/
CCN1c2ccccc2-c2nc3ccccc3n2C1c1cccs1 (stereo not drawn),26.9,-6.8,17.5,7.4*,-0.1,i,44.7*,i
CCN(CC)CCNC(=O)CCN1N=C(c2ccccc2)CCC1=O,43.0,1.0,4.7,i,0.4,i,/,/
COCCCNC(=O)CCC(=O)Nc1ccc2nc(N3CCOCC3)cc(C)c2c1,20.7,18.1,5.3,7.97*,0.4,i,37.0*,-52*
CC(=O)c1ccc(NC(=O)C(C)OC(=O)c2ccc(Br)o2)cc1 (stereo not drawn),/,/,0.0,/,/,/,/,/
COc1cccc(C2c3c(C)nn(-c4ccc([N+](=O)[O-])cc4)c3N=C3C(=O)Nc4ccccc4N32)c1 (stereo not drawn),-0.4,1.8,-10.8,i,-1.4,i,/,/
SMILES,AI-2 QS modul,Platelet DG rel,VLA-4 inh,CHT PAM,HIF activator,CHT block,CHT activ conf,HEK293 MP dye
CCCN(CCC)CCCNC(=S)Nc1ccc2nc(N3CCN(C)CC3)cc(C)c2c1,-12.3,-3.8,12.6,i,0.1,i,52.0*,-26.7*
CN(C)CCC1CCN(c2cc(C#N)c(C#N)cc2[N+](=O)[O-])CC1,8.6,2.1,5.9,7.16*,-1.0,i,57.7*,-63.9*
N=c1c2c3c(sc2ncn1CCCO)CCCC3,8.5,-3.0,3.5,9.53*,-0.2,i,26.5*,-56.1*
CC(C)(C)C1CCC(=NNC(=O)C(=O)NCc2ccco2)CC1 (stereo not drawn),50.1,-7.2,11.8,i,-4.1,i,/,/
CC(C)n1c(SCC(=O)Nc2nncs2)nnc1-c1ccco1,7.5,29.1,-0.6,i,0.1,i,/,/
COC1=C(Nc2ccccc2OC)C(=O)c2ccccc2C1=O,7.1,0.8,14.5,8.74*,-0.6,i,36.7*,-41.4*
O=C(Nc1ccccc1Br)C1CCN(S(=O)(=O)c2cccs2)CC1,/,/,-1.8,/,/,/,/,/
CCCN(CCC)C(=O)c1oc2ccccc2c1NC(=O)Cc1cccc(OC)c1,25.2,-9.4,6.8,15.6*,-0.7,i,28.5*,i
CN1/C(=C\C=[N+](C)c2ccccc2)C(C)(C)c2ccccc21,17.3,5.5,-53.4,8.08*,/,i,74.6*,-23.5*
Cc1ccc(-c2nnc3c4ccccc4c(C)nn23)cc1S(=O)(=O)N1CCN(C)CC1,/,/,8.0,i,/,i,/,/

# Screening results: PubChem BioAssay, several laboratories
